Laboratory results reported in PubChem BioAssay.
Active and inactive are the calls of the source.

Key:
[1] = tested on: PRMT1 (protein arginine N-methyltransferase 1); assay: PRMT1 binders on small-molecule microarrays, primary screen, biochemical, small-molecule microarray, 635 nm fluorescence (AID 1088); conditions: small-molecule microarray binding, higher = more signal;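 also: binding of Prmt1 protein to compounds spotted on small-molecule microarray slides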
[2] = yeast growth modulation, basal conditions, primary screen, YJM789 clinical isolate, OD600, 24 h (AID 1089);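 also: growth of clinical yeast isolate S. cerevisiae YJM 789 seeded 1000 cells per well; test concentration not given here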; conditions: S. cerevisiae YJM789 growth, higher = more signal, called active from +8 up or from −8 down
[3] = fission yeast growth modulation, primary screen, strain 972, OD600, 24 h, no modulator (AID 1090);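 also: basal condition with compound alone and no growth modifier present; test concentration not given here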; conditions: S. pombe 972 growth, higher = more signal, called active from +8 up or from −8 down
[4] = S. cerevisiae growth modulation with rapamycin, primary screen, strain BY4716, OD600, 96 h (AID 1091); conditions: higher = more signal, called active from +8 up or from −8 down; also: test concentration not given here
[5] = molecular target: Torsin-1A-interacting protein 2 (Homo sapiens) (UniProt Q8NFQ8); assay: LULL1 binders on small-molecule microarray, primary screen, cell lysate, human LULL1 lysate, 635/667 nm fluorescence (AID 1092); conditions: hLULL1 lysate binding, 635 nm fluorescence, higher = more signal;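 also: probe is lysate of COS7 cells overexpressing human LULL1; score merges per-feature 667 nm fluorescence with signal-to-noise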
Chain of Torsin-1A-interacting protein 2 (Homo sapiens) (Q8NFQ8 whole entry, looked up): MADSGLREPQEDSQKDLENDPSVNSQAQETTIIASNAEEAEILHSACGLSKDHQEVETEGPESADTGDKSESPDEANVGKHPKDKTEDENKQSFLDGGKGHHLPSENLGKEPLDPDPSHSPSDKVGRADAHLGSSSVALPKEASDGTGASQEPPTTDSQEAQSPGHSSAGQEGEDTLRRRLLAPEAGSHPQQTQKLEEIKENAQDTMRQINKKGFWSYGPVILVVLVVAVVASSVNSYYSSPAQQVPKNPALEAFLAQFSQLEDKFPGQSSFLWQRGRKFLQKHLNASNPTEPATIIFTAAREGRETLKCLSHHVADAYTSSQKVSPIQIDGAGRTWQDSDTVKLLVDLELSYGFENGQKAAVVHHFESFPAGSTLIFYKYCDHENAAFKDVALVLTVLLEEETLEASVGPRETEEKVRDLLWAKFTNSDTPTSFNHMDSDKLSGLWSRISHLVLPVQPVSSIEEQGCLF

[6] = E. coli growth modulation, two-sided OD650, primary screen, E. coli filamentation project, strain DRC41, 24 h (AID 1093); conditions: OD650, 24 h, higher = more signal, called active from +8 up or from −8 down;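 also: MC1000 strain lacking acrAB efflux and sulA so SOS filamentation is blocked; test concentration not given here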
[7] = small-molecule microarray binders of probe aLefty2, primary screen, biochemical, biotinylated probe, 635/667 nm fluorescence (AID 1094); conditions: higher = more signal;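 also: score merges spot fluorescence near 667 nm with spot signal-to-noise ratio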
[8] = tested on: Noggin (protein binding on small-molecule microarray); assay: Noggin binders on small-molecule microarray, primary screen, biochemical, 635/667 nm fluorescence (AID 1095); conditions: 635 nm fluorescence, higher = more signal;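 also: score merges 667 nm feature fluorescence with signal to noise over triplicate slides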
[9] = molecular target: Neurogenic locus notch homolog protein 3 (Homo sapiens) (UniProt Q9UM47); assay: NOTCH3 binders on small-molecule microarray, primary screen, biochemical, 635/667 nm fluorescence (AID 1096); conditions: NOTCH3 binding, 635 nm fluorescence, higher = more signal
Chain of Neurogenic locus notch homolog protein 3 (Homo sapiens) (Q9UM47 whole entry, looked up): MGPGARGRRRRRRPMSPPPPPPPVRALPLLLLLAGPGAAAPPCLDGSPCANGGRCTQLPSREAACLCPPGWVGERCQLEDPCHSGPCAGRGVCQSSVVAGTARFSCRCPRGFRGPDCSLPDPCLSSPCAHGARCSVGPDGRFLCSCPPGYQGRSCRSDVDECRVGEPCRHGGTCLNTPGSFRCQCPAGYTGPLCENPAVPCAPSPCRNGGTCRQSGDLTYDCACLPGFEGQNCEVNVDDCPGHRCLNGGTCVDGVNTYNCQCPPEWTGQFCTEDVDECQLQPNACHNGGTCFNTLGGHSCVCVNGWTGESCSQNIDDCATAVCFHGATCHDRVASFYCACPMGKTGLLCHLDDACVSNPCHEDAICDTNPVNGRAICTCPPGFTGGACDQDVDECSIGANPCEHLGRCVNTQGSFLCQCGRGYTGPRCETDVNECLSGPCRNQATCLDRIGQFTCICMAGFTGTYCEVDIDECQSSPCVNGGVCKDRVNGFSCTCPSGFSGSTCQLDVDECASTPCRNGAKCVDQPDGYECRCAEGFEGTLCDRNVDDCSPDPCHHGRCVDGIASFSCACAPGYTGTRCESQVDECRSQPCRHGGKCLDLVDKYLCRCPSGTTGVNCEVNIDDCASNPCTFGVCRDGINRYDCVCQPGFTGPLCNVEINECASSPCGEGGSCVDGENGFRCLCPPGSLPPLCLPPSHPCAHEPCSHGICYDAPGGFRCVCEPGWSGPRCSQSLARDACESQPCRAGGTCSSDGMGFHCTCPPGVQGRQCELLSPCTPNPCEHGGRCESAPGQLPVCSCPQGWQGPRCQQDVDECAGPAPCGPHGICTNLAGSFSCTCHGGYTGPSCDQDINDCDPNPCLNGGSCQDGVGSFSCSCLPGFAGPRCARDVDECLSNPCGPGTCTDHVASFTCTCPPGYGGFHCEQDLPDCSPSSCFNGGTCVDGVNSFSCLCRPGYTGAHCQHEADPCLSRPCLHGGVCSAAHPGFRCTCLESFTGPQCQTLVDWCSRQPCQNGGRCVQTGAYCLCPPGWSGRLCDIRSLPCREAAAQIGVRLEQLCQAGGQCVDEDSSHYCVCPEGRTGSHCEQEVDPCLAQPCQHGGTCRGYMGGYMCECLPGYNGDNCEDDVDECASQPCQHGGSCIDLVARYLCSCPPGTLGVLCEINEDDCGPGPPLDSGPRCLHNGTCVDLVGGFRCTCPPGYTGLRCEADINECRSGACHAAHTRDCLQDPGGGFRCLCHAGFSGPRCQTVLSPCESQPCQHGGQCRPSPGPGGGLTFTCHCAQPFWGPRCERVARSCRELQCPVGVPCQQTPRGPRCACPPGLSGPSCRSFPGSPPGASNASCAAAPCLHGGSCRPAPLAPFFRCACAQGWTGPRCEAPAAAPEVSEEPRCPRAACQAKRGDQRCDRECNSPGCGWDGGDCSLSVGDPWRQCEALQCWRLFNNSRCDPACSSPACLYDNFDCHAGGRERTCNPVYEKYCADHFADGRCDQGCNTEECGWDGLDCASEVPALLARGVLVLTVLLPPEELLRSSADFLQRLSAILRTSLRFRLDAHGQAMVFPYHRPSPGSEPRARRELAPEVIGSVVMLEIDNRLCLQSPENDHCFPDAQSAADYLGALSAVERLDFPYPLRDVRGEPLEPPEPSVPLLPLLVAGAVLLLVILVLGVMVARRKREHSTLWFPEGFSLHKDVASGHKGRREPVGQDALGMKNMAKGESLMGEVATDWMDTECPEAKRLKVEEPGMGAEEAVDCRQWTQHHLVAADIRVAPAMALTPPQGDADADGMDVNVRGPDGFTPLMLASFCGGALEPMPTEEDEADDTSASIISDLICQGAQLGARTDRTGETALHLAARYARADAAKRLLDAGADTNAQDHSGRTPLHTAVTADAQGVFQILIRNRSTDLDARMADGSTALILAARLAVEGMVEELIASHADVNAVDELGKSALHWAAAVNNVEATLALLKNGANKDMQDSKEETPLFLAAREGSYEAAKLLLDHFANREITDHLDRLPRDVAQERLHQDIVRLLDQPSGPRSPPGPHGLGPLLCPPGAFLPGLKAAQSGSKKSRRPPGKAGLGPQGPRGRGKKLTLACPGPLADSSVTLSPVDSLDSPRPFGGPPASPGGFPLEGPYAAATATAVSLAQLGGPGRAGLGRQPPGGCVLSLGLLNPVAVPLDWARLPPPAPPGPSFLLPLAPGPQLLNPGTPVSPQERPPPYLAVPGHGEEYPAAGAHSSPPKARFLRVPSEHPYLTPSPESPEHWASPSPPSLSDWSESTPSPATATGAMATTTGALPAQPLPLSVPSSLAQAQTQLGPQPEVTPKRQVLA

[10] = small-molecule microarray binders of probe aEGFR, primary screen, biochemical, biotinylated probe, 635/667 nm fluorescence (AID 1097); conditions: higher = more signal;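 also: probe is a biotinylated anti-EGFR antibody binding compounds printed on slides; score combines fluorescence near 667 nm and signal to noise of each spot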

| Structure (SMILES) | composite z-score [1] | z-score [2] | z-score [3] | z-score [4] | composite z-score [5] | z-score [6] | composite z-score [7] | composite z-score [8] | composite z-score [9] | composite z-score [10] |
| --- | --- | --- | --- | --- | --- | --- | --- | --- | --- | --- |
| NCCCCCCNC(=O)[C@@H]1C[C@@H]2C(=O)NCC(=O)N2[C@@H]1c1ccc(O)cc1 | 1.56 | 0.0703 (inactive) | 0.467 (inactive) | -0.129 (inactive) | 1.01 | 1.1 (inactive) | -0.0324 | 1.58 | 1.07 | -0.0409 |
| COc1ccc(CCNC(=O)[C@@]2(Sc3ccc(C)cc3)CC(=O)N(C3Cc4ccccc4C3)[C@@H]2c2ccc(CO)cc2I)cc1 | 0.789 | 0.534 (inactive) | -2.75 (inactive) | 3.02 (inactive) | 1.99 | 0.171 (inactive) | 0.119 | -1.37 | -0.0239 | -0.172 |
| CC(C)C[C@@H]1NC(=O)[C@H](C(C)C)NC(=O)[C@@]23C(=O)N[C@@H](Cc4ccccc4)C2[C@H](C)[C@@]2(C)O[C@H]2C3/C=C/CC/C=C/CNC1=O (stereo not given in full) | 1.55 | -0.0106 (inactive) | -0.328 (inactive) | -0.522 (inactive) | 2.27 | -0.215 (inactive) | -0.0346 | 0.782 | 1.03 | -0.096 |
| COC(=O)[C@@]1(Cc2ccc(OC)cc2)[C@H]2c3cc(C(=O)N(C)C)n(CCc4ccccn4)c3C[C@H]2CN1C(=O)c1ccccc1 | -0.663 | 0.735 (inactive) | 1.55 (inactive) | 2.81 (inactive) | 2.5 | -0.901 (inactive) | 1.09 | -0.307 | 0.0532 | 0.865 |
| CN(C)CCCC[C@@H]1NC(=O)[C@H]2C[C@@H](C(=O)NCCCCCCN)[C@@H](c3ccc(O)cc3)N2C1=O | 1.57 | 0.307 (inactive) | -0.235 (inactive) | -0.447 (inactive) | 3.08 | 0.278 (inactive) | 1.14 | 1.84 | 1.15 | 0.566 |
| O=C1NC(=O)C2C1C=CC(C(O)c1cc(C(F)(F)F)cc(C(F)(F)F)c1)N2Nc1ccccn1 (stereo not given) | 0.463 | 0.307 (inactive) | 1.19 (inactive) | -0.697 (inactive) | 1.21 | -1.02 (inactive) | 0.05 | 0.159 | 0.429 | -0.129 |
| O=C1OCCC/C=C\[C@H]2OC34C=CCN(Cc5ccccc5)C(=O)[C@H]3N(CCCO)C(=O)[C@@H]4C12 (stereo not given in full) | -0.523 | 0.769 (inactive) | -0.0304 (inactive) | 0.972 (inactive) | 1.83 | 0.872 (inactive) | -0.126 | -1.75 | -0.386 | -0.246 |
| CO[C@H]1O[C@H](CO)[C@@H](OC(=O)Nc2cccc(F)c2)[C@H](OC(=O)Nc2ccccc2)[C@@H]1OC(=O)Nc1ccccc1 | 1.53 | 0.347 (inactive) | 1.32 (inactive) | 14.4 (active) | 3.12 | -0.621 (inactive) | 0.182 | 0.286 | 1.09 | 0.181 |
| O=C(CS)NCCCCCCNC(=O)[C@@H]1C[C@@H]2C(=O)N[C@@H](Cc3ccccc3)C(=O)N2[C@@H]1c1cccc(OCCO)c1 | 1.54 | -0.485 (inactive) | 0.279 (inactive) | 0.211 (inactive) | 2.92 | -1.21 (inactive) | 0.0747 | 0.988 | 1.04 | 0.122 |
| CC(C)C(CO)N1C(=O)[C@@H]2C3C(=O)OCCC/C=C\[C@H]3OC23C=CCN(CCN2CCOCC2)C(=O)[C@@H]13 (stereo not given in full) | 0.463 | 0.366 (inactive) | -0.21 (inactive) | 0.205 (inactive) | -0.272 | -0.241 (inactive) | -0.245 | 0.0867 | 0.0008 | -0.146 |
| C=CCOC(=O)[C@H]1[C@@H]2C(=O)O[C@@H](c3ccccc3)[C@@H](c3ccccc3)N2[C@@H](c2ccc(OCCOC(=O)[C@H]3C[C@H]4C(=O)N[C@@H](CCCCN(C)C)C(=O)N4[C@H]3c3ccc(O)cc3)cc2)[C@]12C(=O)Nc1ccc(I)cc12 | 1.55 | -0.0743 (inactive) | -0.526 (inactive) | -0.698 (inactive) | 2.49 | -0.411 (inactive) | 0.172 | 1.73 | 1.07 | 0.124 |
| C=CCNC(=O)[C@H]1[C@@H]2C(=O)O[C@@H](c3ccccc3)[C@@H](c3ccccc3)N2[C@@H](c2ccccc2OCCO)[C@]12C(=O)Nc1ccc(C#CCCO)cc12 | -0.294 | 1.69 (inactive) | -0.648 (inactive) | 4.32 (inactive) | 2.24 | -0.462 (inactive) | -0.0617 | -0.76 | -0.104 | -0.0353 |
| COc1cc2c(cc1O)C(c1cccs1)N(C)CC2 (stereo not given) | -0.414 | 0.213 (inactive) | 1.07 (inactive) | -2.13 (inactive) | -0.849 | 0.841 (inactive) | -0.0943 | -0.428 | -0.0102 | -0.151 |
| CC1(C)[C@@H]2CC(C(O)C3C=CC4C(=O)N(Cc5ccccc5)C(=O)C4N3n3cnnc3)=C[C@H]1C2 (stereo not given in full) | 1.29 | 0.0365 (inactive) | 1.57 (inactive) | 1.38 (inactive) | 3.12 | -0.117 (inactive) | 0.104 | 0.458 | 0.791 | 0.0564 |
